Giardia FBPA inh: Giardia lamblia aldolase inhibition; 290,000 tested, 0.71% active; Potency, µM (titrated, usually from 59.6 µM), for inactives: at the top dose activity, negative = inhibition, most hits filed as inhibitors; AID 2451; A8B2U2; purified Giardia FBPA; further: potency means the concentration at half of the fitted maximal effect; nearly all actives have a fitted effect of over 55% in size
Target sequence (A8B2U2 whole entry, looked up): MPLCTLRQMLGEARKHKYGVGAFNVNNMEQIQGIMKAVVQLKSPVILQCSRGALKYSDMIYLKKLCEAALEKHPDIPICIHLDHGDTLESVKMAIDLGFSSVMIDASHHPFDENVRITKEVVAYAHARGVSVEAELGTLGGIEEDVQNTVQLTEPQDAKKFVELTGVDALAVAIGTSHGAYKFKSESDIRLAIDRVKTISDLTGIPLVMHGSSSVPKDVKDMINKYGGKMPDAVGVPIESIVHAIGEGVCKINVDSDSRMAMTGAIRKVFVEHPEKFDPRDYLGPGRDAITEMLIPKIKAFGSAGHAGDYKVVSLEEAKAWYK
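40 nM FBPA preincubated 10 min at RT with compound (up to 57.5 uM final), then substrate plus GAPDH/TPI/NAD/arsenate coupling and diaphorase/resazurin added. Fluorescence read after 20 min at RT, 525/598 nm.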
FMDV antiviral: foot and mouth disease virus antiviral activity | FMDV antiviral cell-based qHTS | Potency, µM (top dose mostly 57.9 µM), for inactives: at the highest dose activity change, negative = inhibition, usual class: inhibitors | 410,000 tested, 1.2% active | AID 1159524; calls by dose curve; tested in HEK293T cells; further: read-out not given here; potency means the concentration at half of the fitted maximal effect; nearly all actives have a fitted effect of over 45% in size
Sm TGR inh: inhibitors of Schistosoma mansoni thioredoxin glutathione reductase; 360,000 tested, 3% active; Potency, µM (titrated, usually from 114 µM), without a hit: top-dose activity change, negative = inhibition, actives largely listed as inhibitors; AID 485364; Q962Y6; purified TGR, DTNB reduction, TNB absorbance 405 nm; further: potency means the concentration at half of the fitted maximal effect; nearly all actives have a fitted effect of over 60% in size
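TGR 20 nM + NADPH 100 uM (dispensed conc.), cpd preinc 15 min RT; start with NADPH (500 uM addition) then DTNB (15 mM addition). Kinetic TNB absorbance, 405 nm filter. Four-parameter Hill fit across titration.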
RE007 growth inh: less growth of the S. pombe RE007 Vpr strain. AID 651644. 360,000 tested, 0.21% active. S. pombe RE007 Vpr strain, BacTiter-Glo ATP luminescence, 24 h. Potency, µM (top dose mostly 92.2 µM), for the others: at the top dose activity change, negative = less growth, hits mostly inhibitors; active means well fitted falling curve with a large enough effect; inconclusive means small, poorly fitted or top-dose-only effect; inactive means no such curve, though single readings can be large or run the other way; further: potency means the concentration at half of the fitted maximal effect; nearly all actives have a fitted effect of over 50% in size
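Fission yeast strain RE007, carrying one chromosomally integrated HIV-1 vpr copy, was seeded at OD 0.01 in PMG+AL medium with 23 nL pinned compound. After 24 h at 30 °C and 99% humidity, viability was read by BacTiter-Glo luminescence.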
HCMV inh: blocks human cytomegalovirus replication; 410,000 tested, 4.5% active; activity change, negative = inhibition, % at 57.5 µM; HFF cells, HCMV-luciferase reporter, 72 h; hits give low values; AID 1259415; in the data active means activity change below about -60%; inconclusive means no clear call, values can overlap the other calls; inactive means above about -39%
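Inhibition of viral replication was scored as loss of reporter luminescence in HFFs infected with HCMV-luciferase (MOI 1 PFU/cell) for 72 h; compounds tested at 2 doses, normalized to buffer and Salinomycin controls.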
TbPYK inhibitor: T. brucei pyruvate kinase inhibition | Q57TT1 | TbPYK enzyme, Kinase-Glo Plus ATP luminescence, 45 min | Potency, µM (top dose mostly 76.8 µM), without a hit: top-dose activity, negative = inhibition, usual class: inhibitors | 410,000 tested, 0.12% active; further: potency means the concentration at half of the fitted maximal effect; nearly all actives have a fitted effect of over 50% in size
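Enzyme and substrate buffer are dispensed first and compound is pin-transferred. ADP at 130 uM final then starts the reaction, which runs 45 min at room temperature. Detection reagent is added for 10 min before luminescence is imaged.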
* = called active by the depositor; ? = inconclusive; . = no result shown; [ ] = another dose, or the depositor's remark. Hits are enriched below; roughly 7.7% of the tested compounds scored in any of these assays. Unless noted, the call rests on the fitted dose curve; in most records, active means well fitted curve in the direction sought with a large enough effect; inconclusive means small, poorly fitted or top-dose-only effect, or another doubt; inactive means no such curve, though single readings can be large; an effect the other way counts as inactive or inconclusive. On the % scale 0 is the no-effect control and ±100 the full control effect.

SMILES	Giardia FBPA inh	FMDV antiviral	Sm TGR inh	RE007 growth inh	HCMV inh	TbPYK inhibitor
Cc1ccc(/C(N)=N/OC(=O)c2ccc(C)cc2Cl)cc1	-9%	?	-5%	?	-79*	-10%
C/C(=C(\CCO)SSCC1CCCO1)N(C=O)Cc1cnc(C)nc1N (stereo unspecified)	.	.	.	.	.	5%
COC(=O)[C@@H]1[C@@H](CO)[C@@H]2Cn3c(cccc3=O)[C@H]1N2C	.	.	.	.	5	.
Cc1ccc(-c2onc3ccc(C=O)cc23)cc1	-3%	1%	45µM*	?	19	-3%
O=C(CCc1nnc(C2CCCCC2)o1)N1CCN(C2CCCCC2)CC1	3%	5%	56µM*	2%	-23	-2%
COc1ccc2cc3c(N)nn(C(=O)c4ccc(OC)c(OC)c4)c3nc2c1	.	-13%	2%	.	-38	2%
Cc1cc(C)c(S(=O)(=O)Nc2ccc(-c3ccc(N4CCCCC4)nn3)cc2)cc1C	.	47%	3%	.	-32	0%
CCCS(=O)(=O)c1cn2cccc(N)c2c1S(=O)(=O)CCC	?	-13%	22µM*	-14%	54	-11%
CCN(CC)CCOC(=O)c1ccc(NC(=O)COc2cc(=O)n(CC)c3ccccc23)cc1	11%	5%	-1%	12%	-101*	4%
CCOC(=O)c1c(C)oc2ncnc(Nc3ccc(OCC)cc3)c12	.	2%	6%	.	-1	-5%
COc1ccc(-c2nc(CSc3nnc(C)n4c3cc3sccc34)c(C)o2)cc1	.	10%	-6%	.	33	6%
COCCCNc1nc(NCc2ccc(C)cc2)c2cnn(C)c2n1	.	0%	-2%	.	-16	0%
CC(=O)c1ccc(C(=O)N(Cc2cccnc2)c2nc3c(C)c(C)ccc3s2)cc1	.	-12%	22%	.	0	-2%[15.4 µM]
COc1cc(/C=C(/C#N)c2ccc(F)cc2)ccc1Oc1ccc([N+](=O)[O-])cn1	-5%	?	-15%	-12%	-61*	-5%
CCN=c1scc(C)n1/N=C/c1cc(Br)c(O)c(Br)c1	-25%	0%	?	-24%	?	-9%
CCN1CCN(C(=O)c2ccc3c(c2)N(Cc2ccccc2)C(=O)c2ccccc2S3(=O)=O)CC1	16%	0%	-11%	-7%	8	3%
O=C1c2ccccc2-c2onc3ccc(NCCCn4ccnc4)c1c23	-29%	.	20µM*	14%	.	1%
Cc1ccc(C)c(C(=O)COC(=O)c2n[nH]c3ccccc23)c1	.	58%	.	2%	-61*	0%
CC(=O)Nc1ccc(-c2ccnc3c2CC(C(=O)NCc2ccco2)O3)cc1 (stereo unspecified)	.	-14%	.	12%	-70*	4%
CC(=O)Nc1ccc(S(=O)(=O)NCc2ccncc2)cc1	7%	0%	5%[57.1 µM]	3%	-12	4%
Cc1cccc(N2CCN(S(=O)(=O)c3ccc4c(c3)C(C(C)C)C(=O)N4)CC2)c1C (stereo unspecified)	.	0%	10%	.	?	-4%
NC(=S)N=Nc1c(O)n(CCCl)c2ccc(Br)cc12	-12%	-18%	8%	1%	-23	-1%
Cc1cc(N2CCCCC2)ccc1C=C1C(=O)N(C)C(=S)N(C)C1=O	-5%	?	7.1µM*	-24%	16	?
O=S(=O)(/C(=C\c1ccc(C(F)(F)F)cc1)c1nc2ccccc2[nH]1)c1ccccc1	.	11µM*	.	-22%	.	-3%
Cc1cccc(C)c1-n1nnnc1C(c1cc2ccccc2o1)N1CCN(C/C=C/c2ccccc2)CC1 (stereo unspecified)	.	-5%	.	2%	-62*	4%
